Reference: PubChem BioAssay AID1159580 (chemical genetic matrix, 2015)
Where “and” joins values, the source holds several entries; their conditions need not be identical. Equal entries are not always repeated. Hit rate of the full screen: of about 5,500 compounds, about 2,000 (36%) were called active. About 18% were inconclusive and are not listed. Rule as the data show it: active = normalized growth mostly below about 0.91 (no sharp cut-off); inconclusive = no clear call, values can overlap the other calls; inactive = mostly above about 0.92. Some of the results follow.

Assay: chemical genetic growth profiling, strain panel (AID 1159580);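 also: tested at 20 µM; growth read once vehicle control cultures reached saturation at 30 °C; 1 = growth at the plate median or of vehicle wells; lower values mean less growth of the strain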
Conditions: S. cerevisiae deletion strains, growth OD

Measured: normalized growth

C[N+]1(CCCCC[N+]2(C)CCCC2)CCCC1
inactive: locus YAL013W, strain DEP1, stronger effect = lower value 1 and 0.986 | locus YAL021C, strain ccr4, stronger effect = lower value 0.99 | locus YAL026C, strain drs2, stronger effect = lower value 0.995 | locus YAL030W, strain snc1, stronger effect = lower value 1 | locus YAL040C, strain CLN3, stronger effect = lower value 0.976 | locus YBL061C, strain skt5, stronger effect = lower value 0.998 | locus YBR009C, strain hhf1, stronger effect = lower value 1 | locus YBR021W, strain FUR4, stronger effect = lower value 1.01 | locus YBR023C, strain chs3, stronger effect = lower value 0.989 | locus YBR171W, strain sec66, stronger effect = lower value 1 | locus YBR229C, strain ROT2, stronger effect = lower value 1.01 | locus YBR231C, strain swc5, stronger effect = lower value 0.986 | locus YBR279W, strain paf1, stronger effect = lower value 0.993 | locus YCL011C, strain gbp2, stronger effect = lower value 0.993 | locus YCL016C, strain dcc1, stronger effect = lower value 0.993 | locus YCL029C, strain bik1, stronger effect = lower value 1.04 | locus YCL061C, strain MRC1 (second series), stronger effect = lower value 0.994 | locus YCL061C, strain MRC1, stronger effect = lower value 0.995 | locus YCL069W, strain vba3, stronger effect = lower value 1 | locus YCR088W, strain abp1, stronger effect = lower value 0.999 | locus YDL005C, strain med2, stronger effect = lower value 0.983 | locus YDL035C, strain GPR1, stronger effect = lower value 1.01 | locus YDL040C, strain nat1, stronger effect = lower value 0.989 | locus YDL074C, strain BRE1, stronger effect = lower value 1.02 | locus YDL101C, strain DUN1, stronger effect = lower value 1.01 | locus YDL134C, strain PPH21, stronger effect = lower value 1.01 | locus YDL185W, strain tfp1, stronger effect = lower value 1.01 | locus YDL192W, strain arf1, stronger effect = lower value 1.02 | locus YDR001C, strain nth1, stronger effect = lower value 1 | locus YDR069C, strain doa4, stronger effect = lower value 0.995 | locus YDR101C, strain arx1, stronger effect = lower value 1.01 | locus YDR137W, strain rgp1, stronger effect = lower value 1.04 | locus YDR150W, strain NUM1, stronger effect = lower value 1 | locus YDR159W, strain sac3, stronger effect = lower value 0.991 | locus YDR162C, strain NBP2, stronger effect = lower value 1.01 | locus YDR195W, strain ref2 0.922 | locus YDR297W, strain sur2, stronger effect = lower value 1.01 | locus YDR318W, strain mcm21, stronger effect = lower value 1.02 | locus YDR334W, strain swr1, stronger effect = lower value 0.991 | locus YDR335W, strain msn5, stronger effect = lower value 0.991 | locus YDR363W, strain ESC2, stronger effect = lower value 0.985 | locus YDR388W, stronger effect = lower value 1.01 | locus YDR392W, strain spt3, stronger effect = lower value 1.01 | locus YDR502C, strain sam2, stronger effect = lower value 1.01 | locus YEL003W, strain gim4, stronger effect = lower value 0.997 | locus YEL037C, strain rad23, stronger effect = lower value 0.994 | locus YEL061C, strain CIN8 (second series), stronger effect = lower value 0.991 | locus YEL061C, strain CIN8, stronger effect = lower value 1 | locus YER002W, strain NOP16, stronger effect = lower value 1.01 | locus YER015W, strain faa2, stronger effect = lower value 0.993 | locus YER016W, strain bim1, stronger effect = lower value 0.995 | locus YER110C, stronger effect = lower value 1.02 | locus YER111C, strain swi4, stronger effect = lower value 0.983 | locus YER155C, strain BEM2 (second series), stronger effect = lower value 0.996 | locus YER155C, strain BEM2, stronger effect = lower value 0.997 | locus YER167W, strain BCK2, stronger effect = lower value 1 | locus YFR010W, strain ubp6, stronger effect = lower value 0.998 | locus YGL078C, strain dbp3, stronger effect = lower value 1.01 | locus YGL086W, strain mad1, stronger effect = lower value 0.996 | locus YGL167C, strain pmr1, stronger effect = lower value 1 | locus YGL173C, strain kem1, stronger effect = lower value 1 | locus YGL227W, strain vid30, stronger effect = lower value 0.984 | locus YGL240W, strain doc1, stronger effect = lower value 0.988 | locus YGL248W, strain PDE1, stronger effect = lower value 1.02 | locus YGL253W, strain hxk2, stronger effect = lower value 0.987 | locus YGR078C, strain PAC10, stronger effect = lower value 1.02 | locus YGR135W, strain pre9, stronger effect = lower value 1.01 | locus YGR229C, strain SMI1, stronger effect = lower value 1.01 | locus YGR252W, strain gcn5, stronger effect = lower value 1 | locus YHR013C, strain ard1, stronger effect = lower value 0.962 | locus YHR027C, strain rpn1, stronger effect = lower value 0.998 | locus YHR030C, strain SLT2, stronger effect = lower value 1.01 | locus YHR079C, strain IRE1 (second series), stronger effect = lower value 1.02 | locus YHR094C, strain hxt1, stronger effect = lower value 1.01 | locus YHR129C, strain ARP1, stronger effect = lower value 1.01 | locus YHR142W, strain chs7, stronger effect = lower value 0.997 | locus YHR200W, strain rpn10, stronger effect = lower value 1 | locus YIL066C, strain RNR3, stronger effect = lower value 1.01 | locus YIL073C, strain SPO22, stronger effect = lower value 1.05 | locus YIL125W, strain kgd1, stronger effect = lower value 1.02 | locus YIR030C, strain dcg1, stronger effect = lower value 1.01 | locus YJL092W, strain hpr5, stronger effect = lower value 0.997 | locus YJL095W, strain BCK1 (second series), stronger effect = lower value 0.993 | locus YJL095W, strain BCK1, stronger effect = lower value 1.03 | locus YJL115W, strain asf1, stronger effect = lower value 0.988 | locus YJL129C, strain trk1, stronger effect = lower value 0.992 | locus YJL134W, strain LCB3, stronger effect = lower value 1 | locus YJL154C, strain vps35, stronger effect = lower value 0.995 | locus YJL164C, strain tpk1, stronger effect = lower value 0.995 | locus YJL166W, strain qcr8, stronger effect = lower value 0.999 | locus YJL168C, strain set2, stronger effect = lower value 1.01 | locus YJL187C, strain SWE1 (second series), stronger effect = lower value 1.02 | locus YJL187C, strain SWE1, stronger effect = lower value 1
